SMILES strings stand for the structures. Records with an inconclusive call do not appear. Entries that show only a call come without a potency. Calls of active or inactive are those of the source. Calls come from the whole dose curve; as a rule, active = well fitted inhibition curve with a large enough effect; inconclusive = small, poorly fitted or top-dose-only effect; inactive = no such curve, though single readings can be large or run the other way.
Potency is the fitted concentration of half-maximal effect.

The assay relates to Zika virus NS2B-NS3 protease (linked construct). In words: Primary screen NINDS Rhodamine qHTS for Zika virus inhibitors (AID 1347160). Note: nearly all actives have a fitted effect of over 55% in size. To be noted: purified NS2B-NS3 protease, Rhodamine110 substrate fluorescence; series mostly up to 57.1 µM. In a few lines: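 Kinetic fluorescence (Ex 480 nm, Em 540 nm) over 15 min with 1.5 microM Rhodamine110 peptide and 25 nM linked protease.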
On the technique in general: In qHTS, concentration-response curves come from the screen itself.
Consider `C=C1C(=O)O[C@@H]2/C=C(\C)CC/C=C(/C=O)[C@H](OC)[C@@H](OC(=O)C(C)C)[C@@H]12`, for which the Potency result is “inactive”.
With `O=C([C@@H]1CCCN(c2ccc3[nH]c(C4(n5cc(Cl)cn5)CC4)nc3n2)C1)N1CCCC1`, the Potency entry is “inactive”.
Regarding `CN(C)c1cccc(Oc2cnc(Nc3cccc(O)c3)nc2)c1`, the Potency result was “inactive”.
Take `Cn1ccc(NC(=O)c2cc(Oc3ccc(C(=O)N4CCC4)c(F)c3)c3c(c2)OC(C)(C)C3)n1`: the Potency entry is “inactive”.
For `C/C=C(/C)C(=O)O[C@H]1C=C(CO)C(=O)[C@H](OC(=O)/C(C)=C/CO)[C@H]1C(C)C` the value was “inactive”; for `C=C1CC[C@H]2C(=C)CC[C@H]3C(=C)C(=O)O[C@@H]3[C@@H]12`, “inactive”.
For `C=C1C(=O)OC2/C=C(/C)C3=CC(=O)C(C)(CC(OC(=O)/C(C)=C/COC(C)=O)C12)O3` (centres undefined), the Potency entry is “inactive”.
As for `O=C1NC(=O)C(c2cnc3ccccn23)=C1c1cn2c3c(cc(F)cc13)CN(C(=O)N1CCCCC1)CC2`, the Potency result was “inactive”.
With `Cc1cnn(-c2ccccc2)c1NC(=O)COCc1ccccc1`, the Potency entry was “inactive”.
For the molecule `C#CCOc1ccc2c(c1)c(-c1ccc(C(C)C)cc1)nc(=O)n2C(C)C`, the Potency entry is “inactive”.
As for `C=C1C(=O)OC[C@@H]1C/C=C(\C)CC1CC(C)C(=O)O1` (some centres undefined), the figure is 15.8 µM (active); as for `CCCNCCc1ccc(NS(=O)(=O)c2ccc(OC(F)(F)F)cc2)cc1`, “inactive”.
Take `C[C@H]1CC[C@@]2(OC1)O[C@H]1CC3C4CC[C@H]5C[C@@H](O)CC[C@]5(C)C4=CC(=O)[C@]3(C)[C@H]1[C@@H]2C` (some centres undefined): the Potency entry was “inactive”.
For `CC(C)C[C@@H](N)C(=O)N[C@H]1C(=O)N[C@@H](CC(N)=O)C(=O)N[C@H]2C(=O)N[C@H]3C(=O)N[C@H](C(=O)N[C@H](C(=O)O)c4cc(O)cc(O)c4-c4cc3ccc4O)[C@H](O)c3ccc(c(Cl)c3)Oc3cc2cc(c3O[C@@H]2O[C@H](CO)[C@@H](O)[C@H](O)[C@H]2O[C@H]2C[C@](C)(N)[C@H](O)[C@H](C)O2)Oc2ccc(cc2Cl)[C@H]1O` the value was “inactive”.
As for `O=C(NCc1ccccc1)c1ccc2c(=O)n(-c3cccc(C(F)(F)F)c3)c(=S)[nH]c2c1`, the entry is “inactive”.
As for `CS/C=C/C(=O)O[C@@H]1CCC2=CC(=O)C(=C(C)C)C[C@]2(C)[C@H]1C`, the entry is “inactive”; as for `NC(=O)N1CCC(CC(=O)N2CCC(C3c4ncc(Br)cc4CCc4cc(Cl)cc(Br)c43)CC2)CC1` (centres undefined), “inactive”; as for `CO[C@H]1O[C@@H]2O[C@@]3(C)CCC4[C@H](C)CCC([C@H]1C)[C@]42OO3` (some centres undefined), “inactive”.
On to `C=C(COC(=O)C(O)C(O)CN)C12OC1C1(C)C(=CC2=O)C(O)C(O)CC1C` (centres undefined), for which the Potency entry was “inactive”.
Take `NS(=O)(=O)c1ccc(N2N=C(c3ccccc3)CC2c2ccccc2)cc1` (centres undefined): the Potency entry was “inactive”.
Turning to `Cc1cc2c(cc1N1C(=O)c3cccc4c(CCCO)ccc(c34)C1=O)n(C)c(=O)n2C`, the Potency entry was “inactive”.
As to `Cc1ccc(C)c(NC(=O)[C@@H]2CCCN2S(=O)(=O)c2cccc3cccnc23)c1`, the Potency result was “inactive”.
As for `C=C[C@](C)(O)CC[C@H]1C(C)=CC(=O)[C@H]2C(C)(C)CCC[C@]12C`, the entry is “inactive”; as for `O=C(Nc1ccccc1Br)NC1CCN(c2ccc(C(F)(F)F)cn2)C1` (centres undefined), “inactive”; as for `O=C(COc1ccc2ccccc2c1Br)Nc1cccnc1`, “inactive”.
As for `CC(=O)C=C=C1C(C)(C)CC(O)CC1(C)O[C@@H]1O[C@H](CO[C@H]2OC[C@](O)(CO)[C@H]2O)[C@@H](O)[C@H](O)[C@H]1O` (some centres undefined), the figure is 11.2 µM (active).
As for `C=C1C(=O)O[C@H]2/C=C(/C)[C@@H](OC(C)=O)C/C=C(\C)C[C@@H](OC(=O)/C(=C/C)COC(=O)/C(=C/C)CO)[C@@H]12`, the entry is “inactive”.
Consider `Nc1nc(Nc2ccc3c(c2)CCC(N2CCCC2)CC3)nn1-c1cc2c(nn1)-c1ccccc1CCC2` (centres undefined), for which the Potency result was “inactive”.
As for `C[C@H](Oc1cc(-c2cnn(C3CCNCC3)c2)cnc1N)c1c(Cl)ccc(F)c1Cl`, the entry is “inactive”.
For the molecule `C=C1C(=O)O[C@@H]2/C=C(\CO)CC/C=C(/C=O)C[C@H](O)[C@@H]12`, the Potency entry was “inactive”.
For `COc1cc(CCC2=NN=C(NC(=O)c3ccc(N4C[C@@H](C)N[C@@H](C)C4)cc3)C2)cc(OC)c1` the value was “inactive”.
Consider `CC(NC(=O)Cc1cc(F)cc(F)c1)C(=O)NC1C(=O)N(C)c2ccccc2-c2ccccc21` (centres undefined), for which the Potency result was “inactive”.
For `CC1(C)CC[C@]2(C(=O)O[C@@H]3O[C@H](CO)[C@@H](O)[C@H](O)[C@H]3O)CC[C@]3(C)C(=CCC4[C@@]5(C)CC[C@H](O[C@@H]6O[C@H](C(=O)O)[C@H](O)[C@H](O)[C@H]6O)C(C)(C)C5CC[C@]43C)[C@@H]2C1` (some centres undefined) the value was “inactive”.
As for `CCOc1cc(C(C)(C)C)ccc1C1=N[C@@](C)(c2ccc(Cl)cc2)[C@@](C)(c2ccc(Cl)cc2)N1C(=O)N1CCN(CC(=O)N2CCOCC2)CC1`, the entry is “inactive”.
For `COc1cc2ncnc(Nc3ccc(F)c(Cl)c3)c2cc1O` the value was “inactive”; for `C=CC(=O)Nc1ccc2ncnc(Nc3cccc(Br)c3)c2c1`, “inactive”; for `COc1cc(C2OC(c3ccc(OC)c(OC)c3)C(C)C2C)ccc1O` (centres undefined), “inactive”.
On to `N#Cc1ccc(-c2ccc(S(=O)(=O)Nc3cccc(N)n3)cc2)cc1`, for which the Potency entry was “inactive”.
On to `Cc1cc(F)ccc1[C@H]1C[C@@H](N2CCN3C(=O)CC[C@H]3C2)CCN1C(=O)N(C)[C@H](C)c1cc(C(F)(F)F)cc(C(F)(F)F)c1`, for which the Potency entry was “inactive”.

Values taken from PubChem BioAssay (NCATS).
